Data published in PubChem BioAssay AID2283174 (EPA ToxCast).
Active and inactive are the calls of the source. Rule for the calls: active = hit-call score of the fitted dose curve at least 0.9, where 1 is the maximum; inactive = score below 0.9.

What follows are compounds tested against human Mitogen-Activated Protein Kinase 11 (MAPK 11), MAPK11 (gene 5600) (UniProt Q15759) (assay: NVS_ENZ_hMAPK11: NovaScreen (NVS) Enzymatic Assay for human Mitogen-Activated Protein Kinase 11 (MAPK 11)).
Description: NVS_ENZ_hMAPK11 is a biochemical, single-readout assay that uses extracted gene-proteins in a cell-free assay. Measurements were taken 0 hour after chemical dosing in a 384-well plate.NVS_ENZ_hMAPK11 is one of one assay component(s) measured or calculated from the NVS_ENZ_hMAPK11 assay. It is designed to make measurements of enzyme activity, a form of enzyme reporter, as detected with fluorescence intensity signals by Fluorescence and electrophoretic mobility shift technology.Data from the assay component NVS_ENZ_hMAPK11 was analyzed into 1 assay endpoint. This assay endpoint, NVS_ENZ_hMAPK11, was analyzed in the positive analysis fitting direction relative to DMSO as the negative control and baseline of activity. Using a type of enzyme reporter, loss-of-signal activity can be used to understand changes in the enzymatic activity as they relate to the gene MAPK11. Furthermore, this assay endpoint can be referred to as a primary readout, because this assay has produced multiple assay endpoints where this one serves a enzymatic activity function. To generalize the intended target to other relatable targets, this assay endpoint is annotated to the kinase intended target family, where the subfamily is serine/threonine kinase.
Binding assays used specific radioligands (tritiated, iodinated) with non-radioactive competitive displacement ligands in agonist or antagonist protocols (as indicated) and various reference compounds and inhibitors to titrate specific binding to receptors and transporters. Most enzyme assays (CYPs, kinases, phosphatases, proteases, HDACs) used recombinant protein and specific substrates (fluorescence mostly, some colorimetric and radioactive) and inhibitors, followed by a biochemical separation of substrate and product. All assays for the biochemical HTS were initially run in duplicate at a single concentration (10 uM for CYP450 assays and 25 uM for all others). Assay-chemical combinations meeting a pre-defined threshold (e.g., 30% inhibition and other criteria defined below) were then run in singleton concentration-response format with maximum concentration of 20 uM for CYPs and 50 uM for all others. Each assay was run with positive and negative controls, and concurrent controls on every plate. The follow-up (secondary) screen tested active chemical-pairs in concentration series, as well as a few additional assays not tested in the primary screen, some selected negative inactives, and several cases re-run in the concentration series for confirmatory purposes.

human Mitogen-Activated Protein Kinase 11 (MAPK 11), MAPK11 (gene 5600), sequence (Q15759 whole entry, looked up): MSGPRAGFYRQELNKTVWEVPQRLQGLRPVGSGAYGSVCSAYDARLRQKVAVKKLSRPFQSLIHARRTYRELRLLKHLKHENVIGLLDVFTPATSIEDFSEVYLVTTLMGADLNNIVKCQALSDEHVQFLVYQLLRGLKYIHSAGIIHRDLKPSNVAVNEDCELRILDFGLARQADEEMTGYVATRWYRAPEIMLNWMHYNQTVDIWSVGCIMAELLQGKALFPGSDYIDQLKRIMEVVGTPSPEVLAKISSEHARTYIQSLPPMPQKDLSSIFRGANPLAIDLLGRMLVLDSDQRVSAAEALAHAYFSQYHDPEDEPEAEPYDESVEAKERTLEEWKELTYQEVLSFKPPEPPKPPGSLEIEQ

Row | SMILES | outcome
1 | CC(C)(C)C(O)/C(=C\c1ccc(Cl)cc1Cl)n1cncn1 (centres undefined) | inactive
2 | COc1nc(C)nc(NC(=O)NS(=O)(=O)c2ccccc2CCC(F)(F)F)n1 | inactive
3 | Fc1ccc(Oc2ccnc3cc(Cl)cc(Cl)c23)cc1 | inactive
4 | C[Si](Cn1cncn1)(c1ccc(F)cc1)c1ccc(F)cc1 | inactive
